From PubChem BioAssay (NCATS)
Inconclusive results are not listed. Entries that show only a call come without a potency. Active and inactive are the calls of the source. Unless noted, calls come from the whole dose curve; as a rule, active = well fitted curve in the direction sought with a large enough effect; inconclusive = small, poorly fitted or top-dose-only effect, or another doubt; inactive = no such curve, though single readings can be large; an effect the other way counts as inactive or inconclusive.

Key:
[1] = molecular target: Thioredoxin reductase 1, cytoplasmic (Rattus norvegicus) (UniProt O89049); test: qHTS Assay for Inhibitors of Mammalian Selenoprotein Thioredoxin Reductase 1 (TrxR1) (AID 488773); conditions: purified TrxR1 enzyme activity; Potency: inhibition; series mostly up to 57.1 µM; note: nearly all actives have a fitted effect of over 40% in size; note: potency is the fitted concentration of half-maximal effect
Outline: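 Inhibition is scored from the loss of NADPH fluorescence between first and last reads of an 8-min kinetic run. Selenite (400 uM) was the substrate, added after 15 min compound preincubation at room temperature.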

[2] = molecular target: M-phase phosphoprotein 8 (Homo sapiens) (UniProt Q99549); test: qHTS Validation Assay for Inhibitors for MPP8 Chromodomain Interactions with Methylated Histone Tails (AID 488949); conditions: AlphaScreen MPP8 binding to H3K9me3 peptide; series mostly up to 57.1 µM; note: nearly all actives have a fitted effect of over 55% in size; note: potency is the fitted concentration of half-maximal effect
M-phase phosphoprotein 8 (Homo sapiens), sequence (Q99549 whole entry, looked up): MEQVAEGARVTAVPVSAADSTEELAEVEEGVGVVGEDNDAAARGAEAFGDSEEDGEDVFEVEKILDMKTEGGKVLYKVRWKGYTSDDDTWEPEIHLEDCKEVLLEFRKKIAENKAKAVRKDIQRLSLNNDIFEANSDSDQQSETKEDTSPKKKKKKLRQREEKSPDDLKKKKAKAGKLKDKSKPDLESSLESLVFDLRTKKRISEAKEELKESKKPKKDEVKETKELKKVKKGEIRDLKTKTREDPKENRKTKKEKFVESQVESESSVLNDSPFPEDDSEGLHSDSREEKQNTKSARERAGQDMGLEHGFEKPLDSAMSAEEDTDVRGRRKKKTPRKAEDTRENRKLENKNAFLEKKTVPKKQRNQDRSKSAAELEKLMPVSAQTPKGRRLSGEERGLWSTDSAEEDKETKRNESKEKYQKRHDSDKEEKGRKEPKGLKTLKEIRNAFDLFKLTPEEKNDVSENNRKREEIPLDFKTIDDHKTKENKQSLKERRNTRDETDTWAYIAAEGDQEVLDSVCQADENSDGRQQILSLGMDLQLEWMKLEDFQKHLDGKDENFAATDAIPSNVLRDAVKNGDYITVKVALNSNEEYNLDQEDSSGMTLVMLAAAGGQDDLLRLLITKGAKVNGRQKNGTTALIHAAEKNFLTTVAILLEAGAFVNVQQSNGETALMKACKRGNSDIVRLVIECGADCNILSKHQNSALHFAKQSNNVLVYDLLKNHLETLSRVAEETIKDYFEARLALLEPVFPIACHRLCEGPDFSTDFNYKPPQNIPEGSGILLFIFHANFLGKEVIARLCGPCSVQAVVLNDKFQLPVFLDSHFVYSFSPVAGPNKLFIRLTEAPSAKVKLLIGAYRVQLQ
Outline: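 50 nM MPP8 + 50 nM b-H3K9me3 peptide, PBS pH 7.4/0.01% Tween-20, 30 min RT; + cpd 30 min RT; + AlphaScreen donor/Ni-chelate acceptor beads 10 ug/mL final, 30 min dark; luminescence read.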

[3] = molecular target: Chromobox protein homolog 1 (Homo sapiens) (UniProt P83916); test: qHTS Validation Assay for Inhibitors of HP1-beta Chromodomain Interactions with Methylated Histone Tails (AID 488953); conditions: HP1-beta chromodomain / methylated histone peptide binding assay; series mostly up to 114 µM; note: nearly all actives have a fitted effect of over 50% in size; note: potency is the fitted concentration of half-maximal effect
Chromobox protein homolog 1 (Homo sapiens), sequence (P83916 whole entry, looked up): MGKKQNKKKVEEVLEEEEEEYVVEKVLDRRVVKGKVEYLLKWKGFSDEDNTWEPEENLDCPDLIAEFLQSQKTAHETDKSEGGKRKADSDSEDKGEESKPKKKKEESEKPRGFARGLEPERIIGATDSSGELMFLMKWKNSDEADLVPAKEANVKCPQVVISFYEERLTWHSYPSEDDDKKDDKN
Outline: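 AlphaScreen proximity signal from streptavidin donor and nickel chelate acceptor beads (final 10 ug/mL) after 30 min dark incubation. Compounds had 30 min at room temperature with preformed complex of 50 nM HP1-beta and 50 nM b-H3(1-18)K9me3 in PBS pH 7.4 with 0.01% Tween-20.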

[4] = molecular target: Methanococcus maripaludis chaperonin (MmCpn) (UniProt Q6LX38); test: High-Throughput Screening for Modulators of Cytosolic Chaperonin Activity: MmCpn Primary Screen (AID 488978); conditions: Purified MmCpn ATPase activity, ADP HTRF detection, 10 min; series mostly up to 76.9 µM;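 note: 50 nM MmCpn enzyme hydrolysing 30 µM ATP at 37 °C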
Methanococcus maripaludis chaperonin (MmCpn), sequence (Q6LX38 1-543): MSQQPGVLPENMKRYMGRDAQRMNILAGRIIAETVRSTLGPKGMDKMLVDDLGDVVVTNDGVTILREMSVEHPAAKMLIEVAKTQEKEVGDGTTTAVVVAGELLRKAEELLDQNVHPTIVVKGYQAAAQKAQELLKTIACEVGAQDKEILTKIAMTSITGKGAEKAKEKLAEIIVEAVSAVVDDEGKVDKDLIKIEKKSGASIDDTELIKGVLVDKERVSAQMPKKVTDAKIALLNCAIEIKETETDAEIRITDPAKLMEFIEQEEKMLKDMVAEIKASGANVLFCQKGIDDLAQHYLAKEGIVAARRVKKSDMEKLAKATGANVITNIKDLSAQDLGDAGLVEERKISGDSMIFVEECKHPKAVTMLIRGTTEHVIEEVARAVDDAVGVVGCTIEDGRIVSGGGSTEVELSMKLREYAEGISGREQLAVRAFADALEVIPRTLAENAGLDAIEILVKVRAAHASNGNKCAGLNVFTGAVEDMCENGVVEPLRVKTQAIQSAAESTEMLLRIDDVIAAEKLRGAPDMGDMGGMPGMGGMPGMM
Outline: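 Steps: chaperonin 50 nM final; add compound, 5 min RT; start with ATP, 30 uM final; hold 10 min at 37C; add ADP Transcreener HTRF reagent, 5 min; read ex 320, em 590 and 665 nm.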

[5] = molecular target: Transient receptor potential cation channel subfamily V member 1 (Homo sapiens) (UniProt Q8NER1); test: HTS Assay for Compounds that Act as Enhancers of the Vanilloid Receptor 1 (AID 488979); conditions: TRPV1-expressing cells, enhancer of channel activity; series mostly up to 41.7 µM
Transient receptor potential cation channel subfamily V member 1 (Homo sapiens), sequence (Q8NER1 whole entry, looked up): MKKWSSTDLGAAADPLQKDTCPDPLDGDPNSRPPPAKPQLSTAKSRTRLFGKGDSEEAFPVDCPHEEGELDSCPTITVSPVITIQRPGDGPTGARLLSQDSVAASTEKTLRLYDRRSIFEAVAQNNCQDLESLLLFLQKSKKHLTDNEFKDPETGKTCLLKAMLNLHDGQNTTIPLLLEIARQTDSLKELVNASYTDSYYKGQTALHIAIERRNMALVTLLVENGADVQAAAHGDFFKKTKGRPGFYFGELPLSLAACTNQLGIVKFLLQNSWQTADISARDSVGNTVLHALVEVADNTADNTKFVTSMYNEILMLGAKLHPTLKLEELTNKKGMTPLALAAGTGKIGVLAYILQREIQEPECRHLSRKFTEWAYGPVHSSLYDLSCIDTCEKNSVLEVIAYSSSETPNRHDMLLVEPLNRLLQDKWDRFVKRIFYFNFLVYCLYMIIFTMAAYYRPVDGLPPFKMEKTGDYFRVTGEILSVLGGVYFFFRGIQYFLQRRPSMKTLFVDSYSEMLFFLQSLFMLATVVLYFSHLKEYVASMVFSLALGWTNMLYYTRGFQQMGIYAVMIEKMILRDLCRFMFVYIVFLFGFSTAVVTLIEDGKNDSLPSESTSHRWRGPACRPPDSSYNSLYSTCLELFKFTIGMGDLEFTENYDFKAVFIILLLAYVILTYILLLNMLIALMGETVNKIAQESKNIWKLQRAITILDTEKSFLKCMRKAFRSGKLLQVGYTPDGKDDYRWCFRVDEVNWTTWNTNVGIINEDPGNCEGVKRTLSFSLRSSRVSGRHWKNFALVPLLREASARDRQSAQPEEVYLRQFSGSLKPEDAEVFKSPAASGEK
Outline: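 TRPV1-expressing cells loaded with Fluo-8 calcium dye; compounds added and calcium influx read kinetically for 3 min (agonist phase), then capsaicin at EC20 added and read 2 min more for enhancement. Fluorescence ex 480/em 520 nm.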

[6] = molecular target: Thyrotropin receptor (Homo sapiens) (UniProt P16473); test: qHTS Assay for Antagonists of the Thyroid Stimulating Hormone Receptor (AID 488980); conditions: TSHR-expressing cells, cAMP antagonist read-out; series mostly up to 57.5 µM
Outline: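 Readout is cAMP by HTRF competition between cellular cAMP and cAMP-d2 for a cryptate-labelled antibody. Antagonism was assessed in TSHR-transfected HEK293 cells stimulated with 4 nM TSH (EC80, final) in the presence of RO 20-1724.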

[7] = molecular target: D(1A) dopamine receptor (Homo sapiens) (UniProt P21728); test: HTS Assay for Allosteric Agonists of the Human D1 Dopamine Receptor: Primary Screen for Agonists (AID 488981); conditions: Inducible HEK293 T-REx D1 cells, calcium-flux fluorescence, 180 s kinetic; series mostly up to 41.8 µM; note: potency is the fitted concentration of half-maximal effect
Outline: (§1)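 Tetracycline-induced HEK293 T-REx cells force-coupled to calcium signalling were incubated overnight at 30 C and dye-loaded at room temperature. Calcium flux over 180 s after compound addition flagged agonists; a further 180 s read after EC20 dopamine flagged potentiators.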

[8] = molecular target: D(1A) dopamine receptor (Homo sapiens) (UniProt P21728); test: HTS Assay for Allosteric Agonists of the Human D1 Dopamine Receptor: Primary Screen for Potentiators (AID 488982); conditions: HEK293 T-REx D1 inducible cells, calcium flux, kinetic fluorescence; series mostly up to 8.37 µM
Outline: as §1

[9] = molecular target: D(1A) dopamine receptor (Homo sapiens) (UniProt P21728); test: HTS Assay for Allosteric Agonists of the Human D1 Dopamine Receptor: Primary Screen for Antagonists (AID 488983); conditions: D1 receptor cell assay, antagonist mode, qHTS titration; series mostly up to 41.8 µM;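 note: calcium flux response to an EC80 dopamine challenge measured with no-wash dye; nearly all actives have a fitted effect of over 65% in size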
Outline: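 Calcium-flux read-out in inducible HEK293 T-REx cells expressing D1, dye-loaded 30–90 min at room temperature. Kinetic reads: 180 s after compound (agonist phase), then 180 s after an EC80 dopamine challenge.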

[10] = Validation screen for small molecules that induce genotoxicity in human embryonic kidney (HEK293T) cells expressing luciferase-tagged ELG1 (AID 493106); conditions: luminescence; series mostly up to 46.1 µM
Outline: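 ELG1-luciferase reporter readout (ONE-Glo, 30 min, room temperature) after 16 hr compound treatment at 37 °C of HEK293T cells at 2,000 per well. Rising luminescence flags genotoxic stress.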

[11] = molecular target: Thyrotropin-releasing hormone receptor (Homo sapiens) (UniProt P34981); test: qHTS for Small Molecule Agonists and Allosteric Enhancers of Human TRH Receptor: Validation Screen for Agonists (AID 493127;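 active = calcium activation more than 3 SD above the typical response in the agonist read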;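 note: intracellular calcium rise by fluo-8 fluorescence before TRH EC20 addition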); conditions: TRH receptor agonist cell assay; at 2 µM; stronger effect = higher value
Thyrotropin-releasing hormone receptor (Homo sapiens), sequence (P34981 whole entry, looked up): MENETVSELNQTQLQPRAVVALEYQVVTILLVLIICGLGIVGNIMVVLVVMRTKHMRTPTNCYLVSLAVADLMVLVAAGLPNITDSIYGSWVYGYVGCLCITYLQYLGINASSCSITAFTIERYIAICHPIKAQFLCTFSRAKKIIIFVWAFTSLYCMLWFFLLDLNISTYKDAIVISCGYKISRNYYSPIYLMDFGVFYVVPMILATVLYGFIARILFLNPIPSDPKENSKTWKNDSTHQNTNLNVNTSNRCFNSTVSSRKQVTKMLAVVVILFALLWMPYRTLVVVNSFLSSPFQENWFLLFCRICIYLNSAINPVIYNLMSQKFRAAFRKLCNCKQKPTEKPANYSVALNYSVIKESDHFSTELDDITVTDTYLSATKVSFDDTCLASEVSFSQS
Outline: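 Compound-evoked intracellular calcium release in fluo-8-loaded TRHR cells, read kinetically on FDSS (Ex 480/Em 530, 1 s/cycle) after 23 nL pintool transfer. Agonist phase preceded 10 nM TRH EC20 addition.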

[12] = Nrf2 qHTS screen for inhibitors: Validation (AID 493153; active = well fitted inhibition curve with a large enough effect in the main read-out, with a control signal flat, not every such curve was filed as active); conditions: A549 ARE-Fluc reporter, 18-24 h; Potency: luciferase luminescence; viability change: measured here: cytotoxicity max response; luciferase luminescence, at 46.1 µM (top of the series)
Outline: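 Concentration-response on A549 ARE_Fluc reporter cells exposed 18-24 h at 37 C, 5% CO2. Cytotoxicity read first by CellTiter-Fluor fluorescence (Ex 405/Em 525), then Nrf2 inhibition by BugLite luminescence after 15 min.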

[13] = qHTS for Inhibitors of Cell Surface uPA Generation: Validation Assay (AID 493164); conditions: mouse cells, plasminogen activation; series mostly up to 38.3 µM;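 note: RAW 264.7 macrophage cells exposed to compound for 18 h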
Outline: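 ATP-Lite luminescence read-out: ATP remains high when uPA activity-dependent LF translocation into the cytoplasm is blocked. RAW 264.7 cells, 18 h compound exposure at 37 C; 7-point titration, 2.45 nM to 38.3 uM final.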

[14] = Validation screen for small molecules that induce DNA re-replication in SW480 colon adenocarcinoma cells (AID 504364); conditions: DNA re-replication phenotype (high-content imaging); series mostly up to 46.1 µM
Outline: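 Image-based DNA content read-out: Hoechst stain 40 min, total nuclear fluorescence intensity (ex 405 nm, em 500-530 nm) after 48 h compound exposure of 250 SW480 cells/well at 37 C, 5% CO2, versus DMSO vehicle.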

[15] = molecular target: Flap endonuclease 1 (Homo sapiens) (UniProt P39748); test: qHTS Validation Assay for the Inhibitors of Human Flap endonuclease 1 (FEN1) (AID 488816); conditions: FEN1 nuclease activity, fluorogenic DNA substrate; series mostly up to 57.1 µM
Outline: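 Steps: add FEN1 (10 nM reagent) or buffer only; pin compounds; hold 15 min at room temperature; start with substrate, 50 nM final; read at 0 and 15 min; correct, normalize and fit a four-parameter Hill curve.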

[16] = molecular target: ATPase family AAA domain-containing protein 5 (Homo sapiens) (UniProt Q96QE3); test: Validation screen for small molecules that inhibit ELG1-dependent DNA repair in human embryonic kidney (HEK293T) cells expressing luciferase-tagged ELG1 (AID 493107); conditions: HEK293T ELG1-luciferase level, luminescence, 5-fluorouridine co-treatment, 16 h; series mostly up to 46.1 µM; note: nearly all actives have a fitted effect of over 70% in size; note: potency is the fitted concentration of half-maximal effect
ATPase family AAA domain-containing protein 5 (Homo sapiens), sequence (Q96QE3 whole entry, looked up, the tested form may be a part): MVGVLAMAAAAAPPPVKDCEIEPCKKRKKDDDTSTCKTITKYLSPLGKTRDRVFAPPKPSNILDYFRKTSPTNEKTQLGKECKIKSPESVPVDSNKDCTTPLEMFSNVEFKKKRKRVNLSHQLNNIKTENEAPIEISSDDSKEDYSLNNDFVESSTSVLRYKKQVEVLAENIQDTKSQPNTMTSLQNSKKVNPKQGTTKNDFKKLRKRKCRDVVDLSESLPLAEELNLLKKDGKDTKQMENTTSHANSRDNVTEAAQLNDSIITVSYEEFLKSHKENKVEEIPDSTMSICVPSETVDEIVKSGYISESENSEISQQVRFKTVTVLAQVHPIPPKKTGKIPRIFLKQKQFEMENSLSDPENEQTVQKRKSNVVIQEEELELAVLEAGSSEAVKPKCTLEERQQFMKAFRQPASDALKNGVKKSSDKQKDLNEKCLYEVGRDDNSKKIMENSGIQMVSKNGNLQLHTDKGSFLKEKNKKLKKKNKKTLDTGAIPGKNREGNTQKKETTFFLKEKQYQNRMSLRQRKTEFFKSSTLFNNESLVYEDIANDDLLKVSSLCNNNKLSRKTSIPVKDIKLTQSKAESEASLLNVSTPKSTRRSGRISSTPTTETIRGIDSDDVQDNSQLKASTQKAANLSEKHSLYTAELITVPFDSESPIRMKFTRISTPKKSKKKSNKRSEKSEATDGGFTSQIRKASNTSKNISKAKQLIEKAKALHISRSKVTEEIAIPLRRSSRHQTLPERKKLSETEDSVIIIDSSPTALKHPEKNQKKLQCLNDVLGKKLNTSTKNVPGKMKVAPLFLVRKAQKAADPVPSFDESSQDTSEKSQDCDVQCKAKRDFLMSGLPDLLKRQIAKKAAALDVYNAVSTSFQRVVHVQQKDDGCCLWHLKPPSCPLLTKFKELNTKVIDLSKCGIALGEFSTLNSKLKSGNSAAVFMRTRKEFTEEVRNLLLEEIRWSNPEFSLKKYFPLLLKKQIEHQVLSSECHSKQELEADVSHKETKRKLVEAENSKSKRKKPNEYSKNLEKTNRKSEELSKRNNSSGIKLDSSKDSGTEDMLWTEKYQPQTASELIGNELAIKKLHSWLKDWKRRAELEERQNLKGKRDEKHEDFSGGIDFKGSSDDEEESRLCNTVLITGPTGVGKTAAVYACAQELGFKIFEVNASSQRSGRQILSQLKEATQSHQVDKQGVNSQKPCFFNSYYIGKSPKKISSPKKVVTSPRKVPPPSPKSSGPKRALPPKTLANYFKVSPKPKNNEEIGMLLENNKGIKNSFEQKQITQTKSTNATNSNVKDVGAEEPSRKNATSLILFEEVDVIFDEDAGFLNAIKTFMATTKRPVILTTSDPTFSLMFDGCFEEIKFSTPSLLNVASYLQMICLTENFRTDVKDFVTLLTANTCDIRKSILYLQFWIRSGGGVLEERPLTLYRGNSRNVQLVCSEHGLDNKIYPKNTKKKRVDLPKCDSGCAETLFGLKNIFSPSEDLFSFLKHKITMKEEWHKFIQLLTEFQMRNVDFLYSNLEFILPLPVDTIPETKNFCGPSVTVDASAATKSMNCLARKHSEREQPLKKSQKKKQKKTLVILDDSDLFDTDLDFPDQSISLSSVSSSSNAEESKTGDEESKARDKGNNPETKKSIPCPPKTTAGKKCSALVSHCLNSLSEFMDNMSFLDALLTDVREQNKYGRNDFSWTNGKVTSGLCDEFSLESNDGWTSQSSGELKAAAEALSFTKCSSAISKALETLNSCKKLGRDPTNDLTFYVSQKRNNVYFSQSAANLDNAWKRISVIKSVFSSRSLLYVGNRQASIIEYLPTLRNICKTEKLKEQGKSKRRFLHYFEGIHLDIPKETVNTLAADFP
Outline: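 Luciferase read-out, ONE-Glo, 30 min at room temperature, follows 16 h co-exposure at 37 C of compound and the DNA-damaging agent 5-fluorouridine. Cells: HEK293T with ELG1-luciferase fusion, 2,000 per well, DMSO as vehicle.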

[17] = molecular target: Galactokinase (Homo sapiens) (UniProt P51570); test: qHTS Validation Assay for Inhibitors of Human Galactokinase (GALK) (AID 493189); conditions: purified human GALK enzyme activity, qHTS 7-point titration; series mostly up to 57.5 µM
Galactokinase (Homo sapiens), sequence (P51570 whole entry, looked up): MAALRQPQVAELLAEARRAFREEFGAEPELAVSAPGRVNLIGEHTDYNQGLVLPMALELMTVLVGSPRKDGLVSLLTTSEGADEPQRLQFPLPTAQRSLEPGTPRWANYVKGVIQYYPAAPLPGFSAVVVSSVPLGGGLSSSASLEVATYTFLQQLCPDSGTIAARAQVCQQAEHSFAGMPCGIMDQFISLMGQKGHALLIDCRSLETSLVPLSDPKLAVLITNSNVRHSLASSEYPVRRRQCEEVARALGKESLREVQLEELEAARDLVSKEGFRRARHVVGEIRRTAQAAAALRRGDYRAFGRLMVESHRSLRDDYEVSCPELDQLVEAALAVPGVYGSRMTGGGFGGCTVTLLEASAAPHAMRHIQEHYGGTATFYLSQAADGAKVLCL
Outline: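 5 nM GALK / 100 uM galactose / 35 uM ATP, 20 mM HEPES pH8.0, 5 mM MgCl2, 60 mM NaCl, 1 mM DTT, 0.01% BSA (final). RT 1 h; Kinase-Glo Plus luminescence.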

[18] = molecular target: Thioredoxin reductase 1, cytoplasmic (Rattus norvegicus) (UniProt O89049); test: qHTS Assay for Substrates of Mammalian Selenoprotein Thioredoxin Reductase 1 (TrxR1) (AID 488772); conditions: purified TrxR1, NADPH consumption substrate assay; series mostly up to 57.1 µM;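 note: a drop in NADPH fluorescence below the no-compound background marks a TrxR1 substrate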
Outline: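 In this dual-purpose format, potential substrates are identified from the first fluorescence read after selenite addition, not from the 8-minute delta. Rat enzyme is preincubated with NADPH and then with compound at ~22 deg C.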

[19] = molecular target: ATP-dependent 6-phosphofructokinase (Trypanosoma brucei brucei) (UniProt O15648); test: qHTS Assay to Find Inhibitors of T. brucei phosphofructokinase: hit validation (AID 492961);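 note: luminescence reports ADP formed as PFK phosphorylates fructose-6-phosphate with ATP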; conditions: T. brucei PFK, ADP-Glo luminescence; series mostly up to 51.4 µM
Outline: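 Percent activity derived from corrected luminescence, normalized between 0x and 1x enzyme controls, then fitted to concentration-response curves. Conditions: 1.25 nM PFK, 0.1 mM ATP, 0.5 mM F6P, 45 min RT.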

Row | SMILES | Potency [1] | Potency [2] | Potency [3] | outcome [4] | outcome [5] | outcome [6] | Potency [7] | Potency [8] | Potency [9] | Potency [10] | activation [11] | Potency [12] | viability change [12] [%] | outcome [13] | Potency [14] | Potency [15] | Potency [16] | outcome [17] | outcome [18] | Potency [19]
1 | C[N+](C)(C)CC#CCOC(=O)Nc1cccc(Cl)c1 | 21.2 µM (active) | inactive | inactive | inactive | inactive | inactive | inactive | inactive | inactive | inactive | 0.875% (inactive) | inactive | -2.28 | inactive | inactive |  |  |  |  | 
2 | CCCN(CCC)C1Cc2cc(OC)c(OC)cc2C1 | inactive | inactive | inactive | inactive | inactive | inactive | inactive | inactive | inactive | inactive | -2.94% (inactive) | inactive | 11.4 | inactive | inactive | inactive | inactive | inactive |  | 
3 | N#CCCN | inactive |  | inactive | inactive |  |  | inactive | inactive | inactive | inactive |  | inactive | -4.25 | inactive |  | inactive |  |  |  | 
4 | CC(Cc1ccc(OCC(=O)O)cc1)NCC(O)c1cccc(Cl)c1 (stereo not drawn) | inactive |  | inactive | inactive | inactive | inactive | inactive | inactive | inactive | inactive |  | inactive | -9.13 | inactive | inactive | inactive | inactive | inactive |  | 
5 | COc1cc(CC(C)N)c(OC)cc1I (stereo not drawn) | inactive | inactive |  | inactive | inactive | inactive | inactive |  | inactive | inactive |  | inactive | -12.3 | inactive | inactive | inactive |  |  |  | 
6 | CC(N)[C@H](O)c1ccc(O)c(O)c1 (stereo partly drawn) | 11.9 µM (active) | 29.9 µM (active) |  | inactive | inactive |  | inactive | inactive | inactive | inactive | 1.12% (inactive) |  |  | inactive | inactive |  | inactive | inactive |  | 
7 | c1ccc2c(c1)[I+]c1ccccc1-2 |  |  | inactive | inactive | inactive | inactive | inactive |  | inactive | inactive |  |  |  | inactive |  |  |  | inactive | inactive | 
8 | CCN(CCCl)Cc1ccccc1Br |  |  | inactive | inactive | inactive | inactive | inactive | inactive |  | inactive |  |  |  | inactive | inactive |  | inactive |  | inactive | 
9 | C[C@H](Cc1ccc2c(c1)OC(C(=O)O)(C(=O)O)O2)NC[C@H](O)c1cccc(Cl)c1 | inactive | inactive | inactive | inactive | inactive | inactive | inactive | inactive | inactive | inactive | 0.625% (inactive) | inactive | 0.983 | inactive | inactive | inactive |  | inactive |  | 
10 | COC(=O)N1CCN(C(=O)Cc2ccc(Cl)c(Cl)c2)C(CN2CCCC2)C1 (stereo not drawn) | inactive | inactive |  | inactive | inactive | inactive | inactive | inactive | inactive | inactive | 0.875% (inactive) | inactive | 0.492 | inactive | inactive | inactive | inactive |  |  | 
11 | Cc1c2ccncc2c(C)c2c1[nH]c1ccccc12 |  |  | 50.1 µM (active) | inactive | inactive | inactive | 10 µM (active) | inactive | inactive | inactive | 28.2% (inactive) |  |  | inactive |  |  | 16.4 µM (active) |  | inactive | 
12 | CNc1ccc2oc(C[C@H]3O[C@@]4(CC[C@H]3C)O[C@H]([C@H](C)C(=O)c3ccc[nH]3)[C@H](C)C[C@H]4C)nc2c1C(=O)O | inactive | inactive | 0.006 µM (active) | inactive |  |  | 0.398 µM (active) |  |  | inactive | 0.125% (inactive) |  |  | inactive |  | inactive |  |  |  | 
13 | S=C=S |  |  |  |  |  |  |  |  |  |  |  |  |  |  |  |  |  |  |  | inactive
14 | CCN(CC)c1ncnc2c1ncn2[C@@H]1O[C@H](COP(=O)(O)OP(=O)(O)C(Br)(Br)P(=O)(O)O)[C@@H](O)[C@H]1O |  | inactive |  |  | inactive | inactive |  |  |  |  |  |  |  |  | inactive |  |  | inactive |  | 
15 | CCNC(C)Cc1cccc(C(F)(F)F)c1 (stereo not drawn) |  |  |  |  |  |  |  |  |  |  |  |  |  |  |  |  |  |  |  | inactive
